PubChem BioAssay (NCI)
The panel holds about 79,000 compounds, 15% with a hit somewhere; the sample as a whole holds those more often. Values without a mark were called inactive. Activity calls are given as the source filed them. Rule as the data show it: active = growth inhibition above about 70%; inactive = the rest.

What was measured:
[1] = NCI Yeast Anticancer Drug Screen. Data for the rad52 strain (AID 147);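 also: 0% = growth of vehicle-treated control cultures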; conditions: S. cerevisiae rad52 mutant growth inhibition, stronger effect = higher value
Summary of the method: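 Yeast strain carrying a DNA damage repair alteration was exposed to test compounds. Growth inhibition was measured relative to vehicle-treated controls.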

[2] = NCI Yeast Anticancer Drug Screen. Data for the wt1 strain (AID 149);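 also: 0% = growth of vehicle-treated wt1 cultures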; conditions: S. cerevisiae wt1 strain (SPY 50644) growth inhibition, stronger effect = higher value
Summary of the method: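 Readout: yeast growth inhibition, normalised to vehicle controls, in the wt1 strain exposed to test compounds.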

[3] = NCI Yeast Anticancer Drug Screen. Data for the rad50EPP+ strain (AID 151);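 also: 0% = growth of vehicle-treated control cultures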; conditions: S. cerevisiae rad50 mutant strain, stronger effect = higher value
Summary of the method: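 Yeast strain carrying rad50 alteration (rad50EPP+) exposed to compounds; growth inhibition measured relative to vehicle-treated controls.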

[4] = NCI Yeast Anticancer Drug Screen. Data for the mgt1 strain (AID 153); conditions: S. cerevisiae mgt1 mutant growth inhibition, stronger effect = higher value
Summary of the method: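 Yeast mgt1 strain (DNA repair/cell-cycle alteration panel) exposed to compounds; growth inhibition measured relative to vehicle-treated controls.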

[5] = NCI Yeast Anticancer Drug Screen. Data for the rad50 strain (AID 155);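 also: 0% = growth of vehicle-only cultures of the same strain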; conditions: S. cerevisiae rad50 strain growth inhibition, stronger effect = higher value
Summary of the method: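 Compounds were tested on a yeast strain with an engineered DNA damage repair alteration; the reported value is growth inhibition normalised to vehicle treatment.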

[6] = NCI Yeast Anticancer Drug Screen. Data for the mec2-1 strain (AID 157); conditions: S. cerevisiae mec2-1 strain, stronger effect = higher value
Summary of the method: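 mec2-1 yeast strain, carrying an alteration in DNA damage repair or cell cycle control, was exposed to compounds; growth inhibition was measured relative to vehicle-treated controls.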

[7] = NCI Yeast Anticancer Drug Screen. Data for the rad14 strain (AID 159);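 also: 0% = growth of vehicle-treated control cultures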; conditions: S. cerevisiae rad14 strain growth inhibition, stronger effect = higher value
Summary of the method: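 Compound-treated yeast with a defined DNA-repair lesion; growth inhibition normalised to vehicle-treated cultures.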

[8] = NCI Yeast Anticancer Drug Screen. Data for the sgs1 mgt1 strain (AID 161);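 also: 0% = growth of cultures given vehicle only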; conditions: S. cerevisiae sgs1 mgt1 strain, stronger effect = higher value
Summary of the method: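 Compounds are added to genetically altered yeast, and growth is compared with cultures given vehicle alone to give percent inhibition.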

[9] = NCI Yeast Anticancer Drug Screen. Data for the CLN2oe strain (AID 163);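 also: 0% = growth of vehicle-only control cultures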; conditions: S. cerevisiae CLN2oe strain, stronger effect = higher value
Summary of the method: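 Yeast cells carrying a defined cell-cycle control alteration were exposed to test compounds. Growth inhibition was scored against vehicle-treated control cultures.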

[10] = NCI Yeast Anticancer Drug Screen. Data for the cln2 rad14 strain (AID 165);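 also: 0% = growth equal to vehicle treated cultures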; conditions: S. cerevisiae cln2 rad14 strain, stronger effect = higher value
Summary of the method: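 Yeast carrying cln2 and rad14 alterations (cell cycle control and DNA damage repair) were exposed to compounds. Growth inhibition was measured against vehicle-treated controls.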

[11] = NCI Yeast Anticancer Drug Screen. Data for the bub3 strain (AID 167); conditions: S. cerevisiae bub3 mutant strain, stronger effect = higher value
Summary of the method: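 Growth of a checkpoint-deficient yeast mutant is measured after compound exposure. Values represent inhibition relative to vehicle.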

[12] = NCI Yeast Anticancer Drug Screen. Data for the wt2 strain (AID 169);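 also: 0% = growth of vehicle-treated yeast cultures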; conditions: S. cerevisiae wt2 strain growth inhibition, stronger effect = higher value
Summary of the method: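 Yeast cells were exposed to test compounds, and growth inhibition was measured relative to vehicle-treated controls.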

[13] = NCI Yeast Anticancer Drug Screen. Data for the mlh1 strain (AID 171);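 also: 0% = growth of vehicle-treated control cultures of the same strain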; conditions: S. cerevisiae mlh1 strain growth inhibition, stronger effect = higher value
Summary of the method: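 Yeast carrying a defined genetic alteration in DNA damage repair or cell cycle control were exposed to test compounds. Growth inhibition was measured relative to vehicle-treated controls.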

[14] = NCI Yeast Anticancer Drug Screen. Data for the sgs1 strain (AID 173);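 also: 0% = growth of vehicle-only control cultures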; conditions: S. cerevisiae sgs1 mutant, stronger effect = higher value
Summary of the method: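 Yeast mutant strains carrying defined defects in DNA damage repair or cell cycle control were exposed to test compounds. Growth inhibition was scored against vehicle-treated controls.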

[15] = NCI Yeast Anticancer Drug Screen. Data for the mlh1 rad18 strain (AID 175); conditions: S. cerevisiae mlh1 rad18 strain growth inhibition, stronger effect = higher value
Summary of the method: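 Growth inhibition of the yeast strain was measured after compound exposure and expressed relative to vehicle-treated controls. The strain carries defined defects in DNA damage repair.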

[16] = NCI Yeast Anticancer Drug Screen. Data for the rad18 strain (AID 177); conditions: S. cerevisiae rad18 mutant growth inhibition, stronger effect = higher value
Summary of the method: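 Yeast carrying a defined DNA damage repair alteration were exposed to compounds. Growth inhibition was expressed relative to vehicle-treated controls.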

[17] = at 5.0 µM (retest, dose inferred, filed as 0.5)
[18] = at 50.0 µM (retest, dose inferred, filed as 5.0)

CCCCCCc1cc(C(=O)OC/C(C)=N/NC(N)=O)c2ccccc2n1
growth inhibition ([1]; at 1.2 µM): -1%
growth inhibition ([1]; at 3.7 µM): -1%
growth inhibition ([1]; at 11.0 µM): 1%
growth inhibition ([1]; at 33.0 µM): -1%
growth inhibition ([1]; at 100.0 µM): -3%
growth inhibition ([2]; at 1.2 µM): -2%
growth inhibition ([2]; at 3.7 µM): 1%
growth inhibition ([2]; at 11.0 µM): -4%
growth inhibition ([2]; at 33.0 µM): -5%
growth inhibition ([2]; at 100.0 µM): -5%
growth inhibition ([3]; at 1.2 µM): -1%
growth inhibition ([3]; at 3.7 µM): -3%
growth inhibition ([3]; at 11.0 µM): -4%
growth inhibition ([3]; at 33.0 µM): 2%
growth inhibition ([3]; at 100.0 µM): 3%
growth inhibition ([4]; at 1.2 µM): -3%
growth inhibition ([4]; at 3.7 µM): -3%
growth inhibition ([4]; at 11.0 µM): -2%
growth inhibition ([4]; at 33.0 µM): -5%
growth inhibition ([4]; at 100.0 µM): -5%
growth inhibition ([5]; at 1.2 µM): -3%
growth inhibition ([5]; at 3.7 µM): -3%
growth inhibition [5, 17]: -3%
growth inhibition ([5]; at 11.0 µM): 0%
growth inhibition ([5]; at 33.0 µM): -4%
growth inhibition [5, 18]: 32%
growth inhibition ([5]; at 50.0 µM): 26.6%
growth inhibition ([5]; at 100.0 µM): -4%
growth inhibition ([6]; at 1.2 µM): -4%
growth inhibition ([6]; at 3.7 µM): -2%
growth inhibition [6, 17]: -6%
growth inhibition ([6]; at 11.0 µM): -6%
growth inhibition ([6]; at 33.0 µM): -3%
growth inhibition [6, 18]: 42%
growth inhibition ([6]; at 50.0 µM): -1.15%
growth inhibition ([6]; at 100.0 µM): -7%
growth inhibition ([7]; at 1.2 µM): 0%
growth inhibition ([7]; at 3.7 µM): 3%
growth inhibition ([7]; at 11.0 µM): 3%
growth inhibition ([7]; at 33.0 µM): 0%
growth inhibition ([7]; at 100.0 µM): -4%
growth inhibition [8, 17]: -4%
growth inhibition [8, 18]: 47%
growth inhibition ([8]; at 50.0 µM): 31%
growth inhibition ([9]; at 1.2 µM): -3%
growth inhibition ([9]; at 3.7 µM): -11%
growth inhibition ([9]; at 11.0 µM): -5%
growth inhibition ([9]; at 33.0 µM): -13%
growth inhibition ([9]; at 100.0 µM): -10%
growth inhibition [10, 17]: -1%
growth inhibition [10, 18]: 21%
growth inhibition ([10]; at 50.0 µM): -12.3%
growth inhibition ([11]; at 1.2 µM): 0%
growth inhibition ([11]; at 3.7 µM): -4%
growth inhibition [11, 17]: -2%
growth inhibition ([11]; at 11.0 µM): -2%
growth inhibition ([11]; at 33.0 µM): 3%
growth inhibition [11, 18]: 77% (active)
growth inhibition ([11]; at 50.0 µM): 68.5%
growth inhibition ([11]; at 100.0 µM): 5%
growth inhibition ([12]; at 1.2 µM): 0%
growth inhibition ([12]; at 3.7 µM): -1%
growth inhibition ([12]; at 11.0 µM): 0%
growth inhibition ([12]; at 33.0 µM): -2%
growth inhibition ([12]; at 100.0 µM): -4%
growth inhibition ([13]; at 1.2 µM): -3%
growth inhibition ([13]; at 3.7 µM): -4%
growth inhibition ([13]; at 11.0 µM): -4%
growth inhibition ([13]; at 33.0 µM): -5%
growth inhibition ([13]; at 100.0 µM): -5%
growth inhibition ([14]; at 1.2 µM): -4%
growth inhibition ([14]; at 3.7 µM): -4%
growth inhibition ([14]; at 11.0 µM): -6%
growth inhibition ([14]; at 33.0 µM): -5%
growth inhibition ([14]; at 100.0 µM): -4%
growth inhibition [15, 17]: -4%
growth inhibition [15, 18]: 50%
growth inhibition ([15]; at 50.0 µM): 61.4%
growth inhibition ([16]; at 1.2 µM): -1%
growth inhibition ([16]; at 3.7 µM): -2%
growth inhibition ([16]; at 11.0 µM): -4%
growth inhibition ([16]; at 33.0 µM): -7%
growth inhibition ([16]; at 100.0 µM): -7%

COP(=O)(OC)/C(=C\C1=CN(C(c2ccccc2)(c2ccccc2)c2ccccc2)CN1)NC=O
growth inhibition ([1]; at 1.2 µM): -12%
growth inhibition ([1]; at 3.7 µM): -15%
growth inhibition ([1]; at 11.0 µM): -11%
growth inhibition ([1]; at 33.0 µM): 59%
growth inhibition ([1]; at 100.0 µM): 96% (active)
growth inhibition ([2]; at 1.2 µM): 12%
growth inhibition ([2]; at 3.7 µM): 3%
growth inhibition ([2]; at 11.0 µM): 5%
growth inhibition ([2]; at 33.0 µM): 54%
growth inhibition ([2]; at 100.0 µM): 96% (active)
growth inhibition ([3]; at 1.2 µM): 2%
growth inhibition ([3]; at 3.7 µM): 10%
growth inhibition ([3]; at 11.0 µM): 73% (active)
growth inhibition ([3]; at 33.0 µM): 96% (active)
growth inhibition ([3]; at 100.0 µM): 97% (active)
growth inhibition ([4]; at 1.2 µM): 6%
growth inhibition ([4]; at 3.7 µM): -3%
growth inhibition ([4]; at 11.0 µM): 11%
growth inhibition ([4]; at 33.0 µM): 67%
growth inhibition ([4]; at 100.0 µM): 96% (active)
growth inhibition ([5]; at 1.2 µM): -14%
growth inhibition ([5]; at 3.7 µM): -32%
growth inhibition [5, 17]: 2%
growth inhibition ([5]; at 11.0 µM): -17%
growth inhibition ([5]; at 33.0 µM): 73% (active)
growth inhibition [5, 18]: -15%
growth inhibition ([5]; at 50.0 µM): 98% (active)
growth inhibition ([5]; at 100.0 µM): 96% (active)
growth inhibition ([6]; at 1.2 µM): 34%
growth inhibition ([6]; at 3.7 µM): 13%
growth inhibition [6, 17]: -10%
growth inhibition ([6]; at 11.0 µM): 30%
growth inhibition ([6]; at 33.0 µM): 68%
growth inhibition [6, 18]: -4%
growth inhibition ([6]; at 50.0 µM): 98.3% (active)
growth inhibition ([6]; at 100.0 µM): 97% (active)
growth inhibition ([7]; at 1.2 µM): 4%
growth inhibition ([7]; at 3.7 µM): -1%
growth inhibition ([7]; at 11.0 µM): -5%
growth inhibition ([7]; at 33.0 µM): 65%
growth inhibition ([7]; at 100.0 µM): 96% (active)
growth inhibition [8, 17]: -9%
growth inhibition [8, 18]: 0%
growth inhibition ([8]; at 50.0 µM): 98.3% (active)
growth inhibition ([9]; at 1.2 µM): 3%
growth inhibition ([9]; at 3.7 µM): 8%
growth inhibition ([9]; at 11.0 µM): -8%
growth inhibition ([9]; at 33.0 µM): 25%
growth inhibition ([9]; at 100.0 µM): 95% (active)
growth inhibition [10, 17]: 3%
growth inhibition [10, 18]: 7%
growth inhibition ([10]; at 50.0 µM): 95.2% (active)
growth inhibition ([11]; at 1.2 µM): -27%
growth inhibition ([11]; at 3.7 µM): -41%
growth inhibition [11, 17]: -7%
growth inhibition ([11]; at 11.0 µM): -41%
growth inhibition ([11]; at 33.0 µM): 33%
growth inhibition [11, 18]: 2%
growth inhibition ([11]; at 50.0 µM): 96.2% (active)
growth inhibition ([11]; at 100.0 µM): 94% (active)
